The values that follow come from PubChem BioAssay (NCI).

A short description of the test: NCI Yeast Anticancer Drug Screen. Data for the sgs1 mgt1 strain (AID 161).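 Also: 0% = growth of cultures given vehicle only.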 Particulars: S. cerevisiae sgs1 mgt1 strain, hits give high values. The procedure: Growth inhibition of yeast strains with defined genetic alterations is measured as a screen for potential anti-cancer activity. Selected strains with alterations in DNA damage repair or cell cycle control were exposed to compounds and growth inhibition was measured relative to vehicle treated controls. The strain used in this assay is sgs1 mgt1

Where [1] appears, read: at 5.0 µM (retest, dose inferred, filed as 0.5).
Where [2] appears, read: at 50.0 µM (retest, dose inferred, filed as 5.0).

The panel holds about 79,000 compounds, 15% with a hit somewhere; the sample as a whole holds those more often. Unmarked numbers belong to inactive results. Calls of active or inactive are those of the source. Rule as the data show it: active = growth inhibition above about 70%; inactive = the rest.

As to `CN(C)CC(O)c1cc(-c2ccc(Cl)cc2)nc2c(Cl)cc(Cl)cc12` (configuration not stated), the growth inhibition was 41% under setting [1], 99% (active) under setting [2] and 99.5% (active) (at 50.0 µM).
The corresponding values for `CC(C)Cn1cnc2c(SCc3ccc(Cl)cc3Cl)nc(N)nc21` are 20%, 45% and 90.8% (active).
The corresponding values for `COc1ccccc1NC(=O)Oc1ccc(C(C)(CCC(=O)O)c2ccc(OC(=O)Nc3ccccc3OC)cc2)cc1` are -31%, -7% and 11.7%.
As for `CCOC(=O)C1=C(C)NC(=O)NC1c1coc2cc(C)cc(C)c2c1=O` (configuration not stated), the growth inhibition is, setting by setting: under setting [1], 3%; under setting [2], 14%; (at 50.0 µM) -2.5%.
The corresponding values for `Nc1cccc2c1[nH]c(=O)c1ccccc12` are 2%, 33% and 51.9%.
The corresponding values for `C=CC[C@]1(C(C)Cc2ccc(OC)c(OC)c2)C[C@@H](OC)C=CC1=O` (some centres not stated) are 0%, 85% (active) and 88.8% (active).
The corresponding values for `COc1cccc(/C=N/NC(=O)c2c(-c3ccccc3)noc2C)c1O` are 45%, 82% (active) and 89.2% (active).
In the case of `COc1ccc(-c2c(-c3ccccc3)c(C)nc3[nH]c(=S)[nH]c(=S)c23)cc1OC`, the growth inhibition is, setting by setting: under setting [1], 7%; under setting [2], 89% (active); (at 50.0 µM) 94.4% (active).
Regarding `COc1ccc(Oc2cc3c[n+](C)ccc3cc2OC)cc1`, the growth inhibition under setting [1] is -3%, the growth inhibition under setting [2] was 91% (active) and the growth inhibition (at 50.0 µM) is 99.4% (active).
In the same order, the values of `Cc1c(-c2ccccc2)ccnc1/C=N/NC(=S)NCCc1ccccc1` are 52%, 83% (active) and 75.5% (active).
With `O=C(O)/C=C/c1ccc2c(c1)CC1(Cc3ccccc3C1)C2`, the growth inhibition under setting [1] is 84% (active), the growth inhibition under setting [2] is 87% (active) and the growth inhibition (at 50.0 µM) was 73% (active).
In the same order, the values of `CC1CCCC(C(c2c[nH]c3ccccc23)c2c[nH]c3ccccc23)C1=O` (configuration not stated) are 3%, 97% (active) and 79.7% (active).
The corresponding values for `S=c1ncc2c([nH]1)C1c3ccccc3C2c2ccccc21` are 2%, 98% (active) and 90.1% (active).
In the same order, the values of `CC(C)(C)[Si](C)(C)OCC1OC(n2cnc3c(NC(=O)c4ccccc4)ncnc32)CC1O` (configuration not stated) are -1%, 6% and 3.25%.
